Data from PubChem BioAssay (EPA / NIEHS).
Active and inactive are the calls of the source. The calls were made as follows: active = hit-call score of the fitted dose curve at least 0.9, where 1 is the maximum; inactive = score below 0.9.

Experiments:
[1] = ATG_M_61_CIS: Attagene CIS-FACTORIAL HepG2 Assay for M61 Transcription Factor (Internal Marker) (AID 2282937); conditions: HepG2 Attagene CIS-FACTORIAL M61 internal marker reporter; actives raise or lower the signal
Method in brief: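 HepG2 cells transiently transfected with multiplexed cis-promoter reporter units reporting endogenous transcription factor activity, measured 24 h after dosing. Reporter mRNA quantified by RT-PCR and capillary electrophoresis; bidirectional fit against DMSO baseline.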

[2] = ATG_EGR_CIS: Attagene CIS-FACTORIAL HepG2 Assay for human Early Growth Response 1 (EGR1) (AID 2282938); conditions: HepG2 Attagene CIS-FACTORIAL EGR reporter mRNA; actives raise or lower the signal
Method in brief: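 HepG2 cells transiently transfected with cis-element-driven multiplexed reporter units, dosed for 24 h. EGR1-element reporter mRNA quantified by RT-PCR, 6-FAM labelling, HpaI digestion and capillary electrophoresis; bidirectional fit versus DMSO.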

[3] = ATG_M_19_CIS: Attagene CIS-FACTORIAL HepG2 Assay for M19 Transcription Factor (Internal Marker) (AID 2282939); conditions: HepG2 Attagene CIS-FACTORIAL M19 internal marker reporter; actives raise or lower the signal
Method in brief: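 Chemical-treated HepG2 (24 h) with MRTU constructs; reporter transcripts detected by fluorescent RT-PCR fragment analysis on capillary electrophoresis. Internal background marker, DMSO as baseline.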

[4] = ATG_ERE_CIS: Attagene CIS-FACTORIAL HepG2 Assay for Estrogen Response Element (ERE) (AID 2282940); conditions: HepG2 ERE cis-reporter, Attagene RNA transcript; actives raise or lower the signal
Method in brief: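 Human liver cells (HepG2) bearing transiently transfected, promoter-regulated reporter units were exposed 24 h. Reporter mRNA induction was detected by capillary electrophoresis of labelled RT-PCR products and fitted bidirectionally to DMSO.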

[5] = ATG_Ets_CIS: Attagene CIS-FACTORIAL HepG2 Assay for human Erythroblast Transformation Specific (ETS) (AID 2282941); conditions: HepG2 ETS cis-reporter transcription, actives raise or lower the signal
Method in brief: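 Cis-regulated reporter mRNA induction in HepG2 (transient transfection), 24 h exposure, RT-PCR plus capillary electrophoresis detection; DMSO serves as negative control and baseline.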

[6] = biological target: Hepatocyte nuclear factor 3-beta (Homo sapiens) (UniProt Q9Y261); experiment: ATG_FoxA2_CIS: Attagene CIS-FACTORIAL HepG2 Assay for human Forkhead box A2 (FOXA2) (AID 2282942); conditions: HepG2 cis-reporter transcription factor activity, 24 h; actives raise or lower the signal
Method in brief: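 HepG2 transiently transfected with a multiplexed cis-promoter reporter library read endogenous FOXA2 activity. After 24 h compound exposure, reporter mRNA was quantified by RT-PCR, HpaI digestion and capillary electrophoresis. Bidirectional fit against DMSO.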

[7] = ATG_FoxO_CIS: Attagene CIS-FACTORIAL HepG2 Assay for human Forkhead box O (FoxO) (AID 2282943); conditions: HepG2 Attagene cis-reporter, FoxO element, mRNA; actives raise or lower the signal
Method in brief: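 24 h chemical exposure, HepG2 with transient cis-MRTU transfection. RNA extraction, oligo(dT) RT, reporter-specific PCR, primer-extension labelling, HpaI digestion, CE fragment analysis; bidirectional fit, DMSO baseline.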

[8] = ATG_GATA_CIS: Attagene CIS-FACTORIAL HepG2 Assay for human GATA Binding Protein (AID 2282944); conditions: HepG2 GATA cis-element reporter, Attagene multiplex mRNA; actives raise or lower the signal
Method in brief: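 Transfected cis-reporter HepG2 cells were treated with chemicals for 24 hours. Total RNA was then converted to cDNA, amplified with reporter-specific primers and analysed by fluorescent capillary electrophoresis, using DMSO-treated wells as baseline.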

[9] = ATG_GLI_CIS: Attagene CIS-FACTORIAL HepG2 Assay for human Zinc Finger Protein GLI1 (AID 2282945); conditions: HepG2, Attagene cis-factorial reporter mRNA, GLI element; actives raise or lower the signal
Method in brief: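 HepG2 cells transiently transfected with cis-promoter multiplexed reporter units report endogenous transcription factor activity. After 24 h chemical exposure, reporter mRNA was quantified by RT-PCR, 6-FAM labelling, HpaI digestion and capillary electrophoresis, with bidirectional fitting against DMSO.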

[10] = biological target: Bile acid receptor (Homo sapiens) (UniProt Q96RI1); experiment: ATG_IR1_CIS: Attagene CIS-FACTORIAL HepG2 Assay for human Nuclear Receptor Subfamily 1 Group H Member 4 (NR1H4), IR1 submotif (AID 2282946); conditions: IR1 reporter transcription, actives raise or lower the signal
Method in brief: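 Readout: reporter transcript levels by RT-PCR with fluorescent capillary electrophoresis, from HepG2 cells transiently transfected with multiplexed cis-regulated reporters and dosed 24 h. Gain- or loss-of-signal fitted versus DMSO negative control.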

[11] = ATG_GRE_CIS: Attagene CIS-FACTORIAL HepG2 Assay for human Glucocorticoid Response Elements (GRE) (AID 2282947); conditions: HepG2 GRE cis-reporter, Attagene multiplex mRNA; actives raise or lower the signal
Method in brief: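 HepG2, transient cis-reporter transfection, 24 h. Reporter mRNA: RT-PCR then CE, fluorescence. Fit both directions vs DMSO.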

[12] = ATG_ISRE_CIS: Attagene CIS-FACTORIAL HepG2 Assay for human Interferon Regulatory Factor 1 (IRF1) binding to an Interferon-Stimulated Response Element (ISRE) (AID 2282948); conditions: HepG2 ISRE cis-reporter (Attagene), mRNA transcription readout; actives raise or lower the signal
Method in brief: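 Multiplexed mRNA reporter readout in human liver HepG2 cells: cis-element-driven reporters transfected, compound added for 24 h, transcripts amplified, fluorescently labelled and sized by capillary electrophoresis; curve fitting bidirectional against DMSO.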

[13] = ATG_M_32_CIS: Attagene CIS-FACTORIAL HepG2 Assay for M32 Transcription Factor (Internal Marker) (AID 2282949); conditions: HepG2 Attagene cis-factorial M32 reporter, mRNA; actives raise or lower the signal;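 also: background control marker of the multiplexed CIS panel rather than a real target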
Method in brief: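 Using DMSO as baseline, bidirectional curve fits were applied to reporter mRNA signals. These came from transiently transfected HepG2 cells exposed for 24 h, with RNA analysed by RT-PCR, FAM primer extension, HpaI digestion and CE.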

[14] = biological target: Hepatocyte nuclear factor 6 (Homo sapiens) (UniProt Q9UBC0); experiment: ATG_HNF6_CIS: Attagene CIS-FACTORIAL HepG2 Assay for human Hepatocyte Nuclear Factor 6 (HNF6) (AID 2282952); conditions: HepG2 Attagene cis-factorial HNF6 reporter transcription; actives raise or lower the signal
Method in brief: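 Using cis-element reporters in HepG2 liver cells, the assay tracks endogenous factor-driven transcription 24 h post-dosing. Signal comes from 6-FAM-labelled, HpaI-digested RT-PCR fragments, with gain or loss scored against DMSO.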

[15] = ATG_MRE_CIS: Attagene CIS-FACTORIAL HepG2 Assay for human Metal Responsive Element (MRE) (AID 2282954); conditions: HepG2 MRE cis-reporter transcription, Attagene multiplex; actives raise or lower the signal
Method in brief: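 Readout: capillary electrophoresis of 6-FAM-labelled, HpaI-digested RT-PCR reporter products. System: HepG2 cells carrying transient multiplexed cis reporters, dosed 24 h. Analysis: bidirectional fit, DMSO baseline.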

[16] = ATG_E_Box_CIS: Attagene CIS-FACTORIAL HepG2 Assay for human Enhancer Box (E-box) (AID 2282936); conditions: HepG2 E-box cis-reporter transcription, actives raise or lower the signal
Method in brief: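 Measured 24 h post-dosing in HepG2 cells transfected with multiple cis-regulated reporter units, signal being reporter mRNA induction detected by fluorescent RT-PCR with capillary electrophoresis; gain or loss fitted against DMSO.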

[17] = biological target: Heat shock factor protein 1 (Homo sapiens) (UniProt Q00613); experiment: ATG_HSE_CIS: Attagene CIS-FACTORIAL HepG2 Assay for human Heat Shock Transcription Factor 1 (HSE) (AID 2282953); conditions: HepG2 HSE cis-reporter, Attagene RNA transcription; actives raise or lower the signal
Method in brief: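 Liver-derived HepG2 cells carry transiently introduced multiple reporter units governed by cis promoters. Reporter RNA measured 24 h post-dose through reverse transcription, PCR amplification, fluorescent labelling and capillary electrophoresis, normalised to DMSO.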

[18] = biological target: Hypoxia-inducible factor 1-alpha (Homo sapiens) (UniProt Q16665); experiment: ATG_HIF1a_CIS: Attagene CIS-FACTORIAL HepG2 Assay for human Hypoxia Inducible Factor 1 (HIF1A) (AID 2282951); conditions: HepG2 Attagene cis-factorial HIF1a reporter transcription; actives raise or lower the signal
Method in brief: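 HepG2 cells transiently transfected with multiple cis-regulated reporter transcription units measure endogenous transcription factor activity. After 24 h exposure, reporter mRNA is quantified by RT-PCR with 6-FAM labelling, HpaI digestion and capillary electrophoresis. Bidirectional fitting against DMSO.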

[19] = ATG_M_06_CIS: Attagene CIS-FACTORIAL HepG2 Assay for M06 Transcription Factor (Internal Marker) (AID 2282950); conditions: HepG2 Attagene CIS-FACTORIAL M06 internal marker reporter; actives raise or lower the signal
Method in brief: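 Cells (HepG2, transiently carrying cis-driven reporter units) receive chemical for 24 h before RNA isolation. Reporter cDNA is PCR-amplified, FAM-labelled by primer extension, HpaI-digested and sized on a capillary analyser.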

Measured: AC50

Chain of Hepatocyte nuclear factor 6 (Homo sapiens) (Q9UBC0 whole entry, looked up, the tested form may be a part): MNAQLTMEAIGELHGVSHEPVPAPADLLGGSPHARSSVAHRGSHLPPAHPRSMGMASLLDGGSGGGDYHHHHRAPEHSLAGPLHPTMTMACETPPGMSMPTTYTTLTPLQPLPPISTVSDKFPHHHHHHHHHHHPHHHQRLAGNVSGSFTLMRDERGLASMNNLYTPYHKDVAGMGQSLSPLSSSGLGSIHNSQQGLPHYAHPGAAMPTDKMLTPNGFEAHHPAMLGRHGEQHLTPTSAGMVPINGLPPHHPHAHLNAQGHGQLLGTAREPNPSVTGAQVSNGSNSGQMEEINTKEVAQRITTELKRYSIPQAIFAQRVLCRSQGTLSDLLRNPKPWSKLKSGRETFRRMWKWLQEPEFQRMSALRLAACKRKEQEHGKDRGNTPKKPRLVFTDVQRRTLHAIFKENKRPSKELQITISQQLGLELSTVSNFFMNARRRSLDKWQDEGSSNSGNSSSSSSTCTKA
Chain of Hepatocyte nuclear factor 3-beta (Homo sapiens) (Q9Y261 whole entry, looked up): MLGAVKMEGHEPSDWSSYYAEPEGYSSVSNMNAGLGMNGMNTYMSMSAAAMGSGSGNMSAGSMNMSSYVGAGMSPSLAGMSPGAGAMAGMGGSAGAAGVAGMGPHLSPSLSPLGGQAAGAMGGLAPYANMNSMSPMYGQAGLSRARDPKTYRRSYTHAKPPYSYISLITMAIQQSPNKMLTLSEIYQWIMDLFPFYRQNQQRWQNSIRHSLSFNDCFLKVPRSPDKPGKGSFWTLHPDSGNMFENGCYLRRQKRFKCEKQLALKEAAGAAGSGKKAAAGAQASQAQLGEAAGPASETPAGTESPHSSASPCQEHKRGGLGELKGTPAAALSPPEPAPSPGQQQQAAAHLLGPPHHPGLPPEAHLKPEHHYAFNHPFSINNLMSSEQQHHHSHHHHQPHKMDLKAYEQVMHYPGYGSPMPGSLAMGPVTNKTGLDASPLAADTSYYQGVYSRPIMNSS
Chain of Hypoxia-inducible factor 1-alpha (Homo sapiens) (Q16665 whole entry, looked up): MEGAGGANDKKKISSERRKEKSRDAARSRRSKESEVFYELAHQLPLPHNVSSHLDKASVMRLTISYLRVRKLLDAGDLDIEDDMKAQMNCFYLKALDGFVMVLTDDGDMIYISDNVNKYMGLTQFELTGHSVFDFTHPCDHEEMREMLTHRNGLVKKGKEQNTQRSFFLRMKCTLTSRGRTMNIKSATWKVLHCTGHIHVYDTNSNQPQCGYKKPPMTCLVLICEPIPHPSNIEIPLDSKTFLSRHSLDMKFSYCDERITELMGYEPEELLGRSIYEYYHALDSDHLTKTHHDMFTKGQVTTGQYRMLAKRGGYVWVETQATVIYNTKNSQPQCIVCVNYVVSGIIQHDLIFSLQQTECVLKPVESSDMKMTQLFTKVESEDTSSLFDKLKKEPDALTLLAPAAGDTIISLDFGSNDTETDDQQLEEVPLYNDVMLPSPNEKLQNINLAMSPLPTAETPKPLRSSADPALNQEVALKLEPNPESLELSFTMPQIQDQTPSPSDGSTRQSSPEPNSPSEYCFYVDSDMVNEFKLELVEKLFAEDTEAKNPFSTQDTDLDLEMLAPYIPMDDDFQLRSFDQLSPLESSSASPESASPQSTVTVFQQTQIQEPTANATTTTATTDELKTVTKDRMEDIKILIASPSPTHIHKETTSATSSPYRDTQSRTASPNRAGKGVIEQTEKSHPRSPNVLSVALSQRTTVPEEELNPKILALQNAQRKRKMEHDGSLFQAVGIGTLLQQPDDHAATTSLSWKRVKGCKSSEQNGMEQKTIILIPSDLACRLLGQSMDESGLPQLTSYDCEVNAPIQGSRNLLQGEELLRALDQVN
Chain of Bile acid receptor (Homo sapiens) (Q96RI1 whole entry, looked up): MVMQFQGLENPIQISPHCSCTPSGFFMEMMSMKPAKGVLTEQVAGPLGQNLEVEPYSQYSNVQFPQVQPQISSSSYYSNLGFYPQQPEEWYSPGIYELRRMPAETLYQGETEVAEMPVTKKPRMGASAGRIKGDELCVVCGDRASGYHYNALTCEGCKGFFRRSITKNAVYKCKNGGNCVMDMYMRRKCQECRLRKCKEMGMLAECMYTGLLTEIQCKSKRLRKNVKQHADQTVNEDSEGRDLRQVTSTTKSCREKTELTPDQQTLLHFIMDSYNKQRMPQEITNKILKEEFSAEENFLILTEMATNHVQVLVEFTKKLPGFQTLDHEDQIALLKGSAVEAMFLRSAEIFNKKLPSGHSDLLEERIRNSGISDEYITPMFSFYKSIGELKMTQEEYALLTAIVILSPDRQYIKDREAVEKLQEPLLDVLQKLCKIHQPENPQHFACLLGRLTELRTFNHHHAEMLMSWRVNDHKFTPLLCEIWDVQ
Chain of Heat shock factor protein 1 (Homo sapiens) (Q00613 whole entry, looked up): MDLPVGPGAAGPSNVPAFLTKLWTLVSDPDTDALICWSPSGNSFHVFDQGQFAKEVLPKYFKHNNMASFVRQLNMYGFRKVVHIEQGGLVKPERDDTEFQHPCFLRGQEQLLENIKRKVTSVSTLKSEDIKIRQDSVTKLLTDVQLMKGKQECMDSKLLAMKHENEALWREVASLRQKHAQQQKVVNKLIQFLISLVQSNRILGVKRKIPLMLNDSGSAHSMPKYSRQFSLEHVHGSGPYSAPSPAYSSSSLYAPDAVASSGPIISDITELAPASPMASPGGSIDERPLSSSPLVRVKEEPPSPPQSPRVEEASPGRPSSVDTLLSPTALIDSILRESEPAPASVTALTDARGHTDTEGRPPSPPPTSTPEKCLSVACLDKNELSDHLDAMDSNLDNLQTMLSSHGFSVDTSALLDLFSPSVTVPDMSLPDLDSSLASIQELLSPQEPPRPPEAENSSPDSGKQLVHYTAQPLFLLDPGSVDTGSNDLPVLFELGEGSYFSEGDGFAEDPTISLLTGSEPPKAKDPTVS

O=S(=O)(OCCOC(F)(F)F)C(F)(F)F
not listed: [16] | [17] | [18] | [19]
inactive: all other assays above

CCCCCCOC(=O)c1ccccc1O
active: [4] 31.4 µM
not listed: [1] | [18] | [19]
inactive: all other assays above

FC(F)(F)C(F)(F)C(F)(F)C(F)(F)C(F)(F)C(F)(F)C(F)(F)Br
not listed: [1] | [16] | [17] | [19]
inactive: all other assays above

CCCCCCC(C)OC(=O)CCCCC(=O)OC(C)CCCCCC (centres undefined)
not listed: [1] | [16] | [17] | [19]
inactive: all other assays above

Nc1cc(Cl)c(N)c(Cl)c1
active: [4] 7.29 µM
not listed: [16]
inactive: all other assays above
